Measurements taken from the supplement of paper PMC7411054.
Counter-ions that a name gives are not always drawn.

What was measured:
Settings in all cases: treatment time: 24 h
A549-CANX-COX4 = experiment: phenotypically active (imaging signature differs from DMSO and reproducible) at any of 0.3-9 uM (binary (1 = active, 0 = inactive)); higher = active
In short: (§1)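 Cells from fifteen gene-edited reporter lines (A549, HepG2 and WPMY1) were treated for 24 h at 0.3, 1, 3 or 9 µM and imaged live, four wells per condition. Features were normalised per well to solvent control wells. A condition deviated if ≥3 of 4 wells passed the 95th percentile of control Euclidean distances and was reproducible if its median replicate Pearson correlation beat the 95th percentile of non-replicates; phenotypic activity needed both.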

A549-TP53BP1-CLTA = experiment: as above
In short: as §1

HepG2-ACTB-RAB5A = experiment: as above
In short: as §1

HepG2-CANX-COX4 = experiment: as above
In short: as §1

HepG2-GM130-SQSTM1 = experiment: as above
In short: as §1

HepG2-TP53BP1-CLTA = experiment: as above
In short: as §1

HepG2-TUBA1B-RELA = experiment: as above
In short: as §1

WPMY1-ACTB-RAB5A = experiment: as above
In short: as §1

WPMY1-CANX-COX4 = experiment: as above
In short: as §1

WPMY1-GM130-SQSTM1 [1] = experiment: as above
In short: as §1

WPMY1-TP53BP1-CLTA = experiment: as above
In short: as §1

WPMY1-TUBA1B-RELA = experiment: as above
In short: as §1

A549-ACTB-RAB5A = experiment: as above
In short: as §1

A549-GM130-SQSTM1 = experiment: as above
In short: as §1

A549-TUBA1B-RELA = experiment: as above
In short: as §1

WPMY1-GM130-SQSTM1 [2] = experiment: lowest phenotypically active concentration; higher = less potent
In short: as §1

CC(C)NCC(O)COc1cccc2ccccc12 (stereo unspecified) [propranolol]
inactive: phenotypically active (A549-CANX-COX4) 0 | phenotypically active (A549-TP53BP1-CLTA) 0 | phenotypically active (HepG2-ACTB-RAB5A) 0 | phenotypically active (HepG2-CANX-COX4) 0 | phenotypically active (HepG2-GM130-SQSTM1) 0 | phenotypically active (HepG2-TP53BP1-CLTA) 0 | phenotypically active (HepG2-TUBA1B-RELA) 0 | phenotypically active (WPMY1-ACTB-RAB5A) 0 | phenotypically active (WPMY1-CANX-COX4) 0 | phenotypically active (WPMY1-GM130-SQSTM1 [1]) 0 | phenotypically active (WPMY1-TP53BP1-CLTA) 0 | phenotypically active (WPMY1-TUBA1B-RELA) 0

C#C[C@]1(OC(C)=O)CC[C@H]2[C@@H]3CCC4=C[C@@H](OC(C)=O)CC[C@@H]4[C@H]3CC[C@@]21C [ethynodiol diacetate]
inactive: phenotypically active (A549-CANX-COX4) 0 | phenotypically active (A549-TP53BP1-CLTA) 0 | phenotypically active (HepG2-ACTB-RAB5A) 0 | phenotypically active (HepG2-CANX-COX4) 0 | phenotypically active (HepG2-GM130-SQSTM1) 0 | phenotypically active (HepG2-TP53BP1-CLTA) 0 | phenotypically active (HepG2-TUBA1B-RELA) 0 | phenotypically active (WPMY1-ACTB-RAB5A) 0 | phenotypically active (WPMY1-CANX-COX4) 0 | phenotypically active (WPMY1-GM130-SQSTM1 [1]) 0 | phenotypically active (WPMY1-TP53BP1-CLTA) 0 | phenotypically active (WPMY1-TUBA1B-RELA) 0

COc1ccc(CCN(C)CCCC(C#N)(c2ccc(OC)c(OC)c2)C(C)C)cc1OC (stereo unspecified) [verapamil]
active: phenotypically active (A549-ACTB-RAB5A) 1 | phenotypically active (A549-GM130-SQSTM1) 1 | phenotypically active (A549-TUBA1B-RELA) 1
inactive: phenotypically active (A549-CANX-COX4) 0 | phenotypically active (HepG2-ACTB-RAB5A) 0 | phenotypically active (HepG2-CANX-COX4) 0 | phenotypically active (HepG2-GM130-SQSTM1) 0 | phenotypically active (HepG2-TUBA1B-RELA) 0 | phenotypically active (WPMY1-ACTB-RAB5A) 0 | phenotypically active (WPMY1-CANX-COX4) 0 | phenotypically active (WPMY1-GM130-SQSTM1 [1]) 0 | phenotypically active (WPMY1-TUBA1B-RELA) 0

CCCc1nc2c(C)cc(-c3nc4ccccc4n3C)cc2n1Cc1ccc(-c2ccccc2C(=O)O)cc1 [telmisartan]
inactive: phenotypically active (A549-CANX-COX4) 0 | phenotypically active (A549-TP53BP1-CLTA) 0 | phenotypically active (HepG2-ACTB-RAB5A) 0 | phenotypically active (HepG2-CANX-COX4) 0 | phenotypically active (HepG2-GM130-SQSTM1) 0 | phenotypically active (HepG2-TP53BP1-CLTA) 0 | phenotypically active (HepG2-TUBA1B-RELA) 0 | phenotypically active (WPMY1-ACTB-RAB5A) 0 | phenotypically active (WPMY1-CANX-COX4) 0 | phenotypically active (WPMY1-GM130-SQSTM1 [1]) 0 | phenotypically active (WPMY1-TP53BP1-CLTA) 0 | phenotypically active (WPMY1-TUBA1B-RELA) 0

N#Cc1c(O)c2c(-c3ccc(-c4ccccc4O)cc3)csc2[nH]c1=O
inactive: phenotypically active (A549-CANX-COX4) 0 | phenotypically active (A549-TP53BP1-CLTA) 0 | phenotypically active (HepG2-ACTB-RAB5A) 0 | phenotypically active (HepG2-CANX-COX4) 0 | phenotypically active (HepG2-GM130-SQSTM1) 0 | phenotypically active (HepG2-TP53BP1-CLTA) 0 | phenotypically active (HepG2-TUBA1B-RELA) 0 | phenotypically active (WPMY1-ACTB-RAB5A) 0 | phenotypically active (WPMY1-CANX-COX4) 0 | phenotypically active (WPMY1-GM130-SQSTM1 [1]) 0 | phenotypically active (WPMY1-TP53BP1-CLTA) 0 | phenotypically active (WPMY1-TUBA1B-RELA) 0

NCCC(O)(P(=O)(O)O)P(=O)(O)O [pamidronate]
inactive: phenotypically active (A549-CANX-COX4) 0 | phenotypically active (A549-TP53BP1-CLTA) 0 | phenotypically active (HepG2-ACTB-RAB5A) 0 | phenotypically active (HepG2-CANX-COX4) 0 | phenotypically active (HepG2-GM130-SQSTM1) 0 | phenotypically active (HepG2-TP53BP1-CLTA) 0 | phenotypically active (HepG2-TUBA1B-RELA) 0 | phenotypically active (WPMY1-ACTB-RAB5A) 0 | phenotypically active (WPMY1-CANX-COX4) 0 | phenotypically active (WPMY1-GM130-SQSTM1 [1]) 0 | phenotypically active (WPMY1-TP53BP1-CLTA) 0 | phenotypically active (WPMY1-TUBA1B-RELA) 0

O=C(O)[C@H]1O[C@@H](Oc2cc3oc(-c4ccccc4)cc(=O)c3c(O)c2O)[C@H](O)[C@@H](O)[C@@H]1O [Baicalin]
3 µM: lowest phenotypically active concentration (WPMY1-GM130-SQSTM1 [2])
inactive: phenotypically active (A549-ACTB-RAB5A) 0 | phenotypically active (A549-CANX-COX4) 0 | phenotypically active (A549-GM130-SQSTM1) 0 | phenotypically active (A549-TP53BP1-CLTA) 0 | phenotypically active (A549-TUBA1B-RELA) 0 | phenotypically active (HepG2-ACTB-RAB5A) 0 | phenotypically active (HepG2-CANX-COX4) 0 | phenotypically active (HepG2-GM130-SQSTM1) 0 | phenotypically active (HepG2-TP53BP1-CLTA) 0 | phenotypically active (HepG2-TUBA1B-RELA) 0 | phenotypically active (WPMY1-ACTB-RAB5A) 0 | phenotypically active (WPMY1-CANX-COX4) 0 | phenotypically active (WPMY1-TP53BP1-CLTA) 0 | phenotypically active (WPMY1-TUBA1B-RELA) 0
active: phenotypically active (WPMY1-GM130-SQSTM1 [1]) 1

CS(=O)(=O)c1ccc(-c2nnc(/C=C/c3nnc(-c4ccc(C#N)cc4)o3)n2-c2ccccc2Cl)nc1
active: phenotypically active (WPMY1-TP53BP1-CLTA) 1
inactive: phenotypically active (A549-ACTB-RAB5A) 0 | phenotypically active (A549-CANX-COX4) 0 | phenotypically active (A549-GM130-SQSTM1) 0 | phenotypically active (A549-TP53BP1-CLTA) 0 | phenotypically active (A549-TUBA1B-RELA) 0 | phenotypically active (HepG2-ACTB-RAB5A) 0 | phenotypically active (HepG2-CANX-COX4) 0 | phenotypically active (HepG2-GM130-SQSTM1) 0 | phenotypically active (HepG2-TP53BP1-CLTA) 0 | phenotypically active (HepG2-TUBA1B-RELA) 0 | phenotypically active (WPMY1-ACTB-RAB5A) 0 | phenotypically active (WPMY1-CANX-COX4) 0 | phenotypically active (WPMY1-GM130-SQSTM1 [1]) 0 | phenotypically active (WPMY1-TUBA1B-RELA) 0

O=C(O)/C(Cc1ccccc1[N+](=O)[O-])=N\Nc1nc(-c2ccc(Cl)c(Cl)c2)cs1
active: phenotypically active (WPMY1-TP53BP1-CLTA) 1
inactive: phenotypically active (A549-ACTB-RAB5A) 0 | phenotypically active (A549-CANX-COX4) 0 | phenotypically active (A549-GM130-SQSTM1) 0 | phenotypically active (A549-TP53BP1-CLTA) 0 | phenotypically active (A549-TUBA1B-RELA) 0 | phenotypically active (HepG2-ACTB-RAB5A) 0 | phenotypically active (HepG2-CANX-COX4) 0 | phenotypically active (HepG2-GM130-SQSTM1) 0 | phenotypically active (HepG2-TP53BP1-CLTA) 0 | phenotypically active (HepG2-TUBA1B-RELA) 0 | phenotypically active (WPMY1-ACTB-RAB5A) 0 | phenotypically active (WPMY1-CANX-COX4) 0 | phenotypically active (WPMY1-GM130-SQSTM1 [1]) 0 | phenotypically active (WPMY1-TUBA1B-RELA) 0

Cc1cnc(NC(=O)C2=C(O)c3ccccc3S(=O)(=O)N2C)s1 [meloxicam]
inactive: phenotypically active (A549-ACTB-RAB5A) 0 | phenotypically active (A549-CANX-COX4) 0 | phenotypically active (A549-GM130-SQSTM1) 0 | phenotypically active (A549-TUBA1B-RELA) 0 | phenotypically active (HepG2-ACTB-RAB5A) 0 | phenotypically active (HepG2-CANX-COX4) 0 | phenotypically active (HepG2-GM130-SQSTM1) 0 | phenotypically active (HepG2-TUBA1B-RELA) 0 | phenotypically active (WPMY1-ACTB-RAB5A) 0 | phenotypically active (WPMY1-CANX-COX4) 0 | phenotypically active (WPMY1-GM130-SQSTM1 [1]) 0 | phenotypically active (WPMY1-TUBA1B-RELA) 0

Cc1ccc(NC(=O)c2ccc(CN3CCN(C)CC3)cc2)cc1Nc1nccc(-c2cccnc2)n1 [Imatinib mesylate]
active: phenotypically active (A549-CANX-COX4) 1 | phenotypically active (A549-GM130-SQSTM1) 1 | phenotypically active (HepG2-ACTB-RAB5A) 1 | phenotypically active (HepG2-CANX-COX4) 1 | phenotypically active (HepG2-TUBA1B-RELA) 1 | phenotypically active (WPMY1-ACTB-RAB5A) 1 | phenotypically active (WPMY1-CANX-COX4) 1 | phenotypically active (WPMY1-GM130-SQSTM1 [1]) 1 | phenotypically active (WPMY1-TUBA1B-RELA) 1

O=C1C=C(O)C(=O)c2ccccc21 [2-Hydroxy-[1,4]naphthoquinone]
inactive: phenotypically active (A549-ACTB-RAB5A) 0 | phenotypically active (A549-CANX-COX4) 0 | phenotypically active (A549-GM130-SQSTM1) 0 | phenotypically active (A549-TP53BP1-CLTA) 0 | phenotypically active (A549-TUBA1B-RELA) 0 | phenotypically active (HepG2-ACTB-RAB5A) 0 | phenotypically active (HepG2-CANX-COX4) 0 | phenotypically active (HepG2-GM130-SQSTM1) 0 | phenotypically active (HepG2-TP53BP1-CLTA) 0 | phenotypically active (HepG2-TUBA1B-RELA) 0 | phenotypically active (WPMY1-ACTB-RAB5A) 0 | phenotypically active (WPMY1-CANX-COX4) 0 | phenotypically active (WPMY1-TP53BP1-CLTA) 0 | phenotypically active (WPMY1-TUBA1B-RELA) 0
active: phenotypically active (WPMY1-GM130-SQSTM1 [1]) 1
≤ 0.3 µM: lowest phenotypically active concentration (WPMY1-GM130-SQSTM1 [2])

CC(C)C(=O)Nc1ccc([N+](=O)[O-])c(C(F)(F)F)c1 [flutamide]
active: phenotypically active (WPMY1-GM130-SQSTM1 [1]) 1
9 µM: lowest phenotypically active concentration (WPMY1-GM130-SQSTM1 [2])
inactive: phenotypically active (A549-ACTB-RAB5A) 0 | phenotypically active (A549-CANX-COX4) 0 | phenotypically active (A549-GM130-SQSTM1) 0 | phenotypically active (A549-TP53BP1-CLTA) 0 | phenotypically active (A549-TUBA1B-RELA) 0 | phenotypically active (HepG2-ACTB-RAB5A) 0 | phenotypically active (HepG2-CANX-COX4) 0 | phenotypically active (HepG2-GM130-SQSTM1) 0 | phenotypically active (HepG2-TP53BP1-CLTA) 0 | phenotypically active (HepG2-TUBA1B-RELA) 0 | phenotypically active (WPMY1-ACTB-RAB5A) 0 | phenotypically active (WPMY1-CANX-COX4) 0 | phenotypically active (WPMY1-TP53BP1-CLTA) 0 | phenotypically active (WPMY1-TUBA1B-RELA) 0
